This note sets out measurements from PubChem BioAssay.

The nature of assay [1]: Wnt pathway potentiators raising nuclear beta-catenin – imaging, WNT3A-conditioned medium, mouse C2C12, NPC library, primary screen (AID 1117326). Also: reference of the scale not given here. The note with it: stronger effect = higher value.
Assay [2] can be described thus: stimulators of insulin release from INS-1E, primary screen, cell-based, 5 mM glucose, NPC library (AID 1117329;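 active = compound raises insulin release from rat beta cells at 5 mM glucose, no numeric limit stated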; also: reference of the scale not given here). The note with it: rat INS-1E insulin secretion, at 10 µM, stronger effect = higher value.
Assay [3] can be described thus: growth inhibition of GSK3B-pretreated HCT116 cells – cell-based, CellTiter-Glo, 0.2 to 20 µM (AID 1117336;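 active = compounds lowering colon cancer cell viability after pretreatment blocking the GSK3B kinase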). The conditions noted are these: HCT116 viability after GSK3B inhibitor, at 20 µM, stronger effect = higher value.
Assay [4] is described as follows: inhibition of endothelial tube formation, primary screen, imaging, VEGF stimulated, CD31 staining, tube area, NPC library (AID 1117340;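 active = compound that reduces growth-factor-driven endothelial tube area in a mixed cell culture, no cutoff stated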). The note with it: VEGF-stimulated ADSC/ECFC co-culture, at 10 µM, stronger effect = higher value.
The nature of assay [5]: GLP1 release stimulators, primary, NCI-H716, NPC library (AID 1117341;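 active = compound raises GLP1 secretion from the human gut endocrine cells, with no numeric limit stated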; also: reference of the scale not given here). The conditions noted are these: NCI-H716 cells, at 10 µM, stronger effect = higher value.
Assay [6] is described as follows: HCT116 colon cancer cell growth inhibition, primary screen, CellTiter-Glo luminescence, NPC library (AID 1117342;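 active = compounds that lower survival of HCT116 colon cancer cells in the luminescence readout, no numeric limit stated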). The note with it: at 20 µM (top of the series). On the technique in general: ATP-based viability assays read luminescence as a measure of living cells.
Assay [7] is described as follows: reduced SW480 viability measured with CellTiter-Glo, NPC library, primary (AID 1117343;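 active = compounds that lower viability of the colon cancer cells in the luminescence readout, with no numeric limit stated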). The note with it: CellTiter-Glo luminescence; at 20 µM (top of the series).
Assay [8] can be described thus: NPC library primary testing for decreased DLD-1 cell viability via CellTiter-Glo (AID 1117346;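 active = compounds that lower survival of DLD-1 colon cancer cells in the luminescence readout, no cutoff given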). The conditions noted are these: DLD-1 viability, CellTiter-Glo luminescence; at 20 µM (top of the series).

The source made the active and inactive calls. Rule as the data show it, unless noted: active = nuclear beta-catenin stimulation mostly above about 4.2% (no sharp cut-off); inactive = mostly below about 10%.

Regarding `COc1cccc(C(=O)CCN[C@@H](C)[C@H](O)c2ccccc2)c1`, the nuclear beta-catenin stimulation in assay [1] (at 10 µM) is 20.8% (inactive); in assay [1] (stimulation, at 2 µM), -0.6%. The insulin secretion stimulation in assay [2] was 8.8% (inactive). In assay [3], the viability decrease is -1.3% (inactive). For the same compound, the tube area decrease in assay [4] was 42% (active). In addition, the GLP1 secretion stimulation in assay [5] was 0.7% (inactive). In assay [6], the inhibition of viability was 2.3% (inactive). Also, the viability decrease (inhibition) in assay [7] is 91.6% (active); in assay [8], 75.9% (active).

Regarding `CNC(=O)NC(O)C(Cl)(Cl)Cl` (stereo unspecified), the nuclear beta-catenin stimulation is -0.4% (inactive) in assay [1] (at 10 µM) and -0.2% in assay [1] (stimulation, at 2 µM). In addition, in assay [2], the insulin secretion stimulation is -1% (inactive). In assay [3], the viability decrease was -2.1% (inactive). Also, the tube area decrease in assay [4] is -28.9% (inactive). In assay [5], the GLP1 secretion stimulation is 3.1% (inactive). The inhibition of viability in assay [6] is -4.4% (inactive). For the same compound, the viability decrease (inhibition) in assay [7] was 19.7% (inactive); in assay [8], -1.55% (inactive).

Take `CC(C(O)c1ccccc1)N(C)C/C=C/c1ccccc1` (stereo unspecified): the nuclear beta-catenin stimulation is 3.5% (inactive) in assay [1] (at 10 µM) and 3.1% in assay [1] (stimulation, at 2 µM). Moreover, the insulin secretion stimulation in assay [2] was 2.4% (inactive). The viability decrease in assay [3] was -101% (inactive). In addition, the tube area decrease in assay [4] is 54.6% (active). Moreover, the GLP1 secretion stimulation in assay [5] is -3.2% (inactive). Besides, the inhibition of viability in assay [6] was 60.9% (active). Moreover, the viability decrease (inhibition) in assay [7] is 29.4% (inactive); in assay [8] it was 7.9% (inactive).

As to `CCOP(=S)(OCC)O/N=C(\C#N)c1ccccc1`, the nuclear beta-catenin stimulation in assay [1] (at 10 µM) is -0.3% (inactive); in assay [1] (stimulation, at 2 µM), 0.3%. For the same compound, the insulin secretion stimulation in assay [2] is -1.4% (inactive). For the same compound, the viability decrease in assay [3] is -25.2% (inactive). For the same compound, in assay [4], the tube area decrease is -2.3% (inactive). Moreover, the GLP1 secretion stimulation in assay [5] was -1.1% (inactive). In addition, in assay [6], the inhibition of viability was 0.2% (inactive). In addition, the viability decrease (inhibition) was 36.2% (inactive) in assay [7] and -6.4% (inactive) in assay [8].

On to `CC(C)=C[C@@H]1[C@@H](C(=O)OCc2coc(Cc3ccccc3)c2)C1(C)C`, for which the nuclear beta-catenin stimulation is 0.3% (inactive) in assay [1] (at 10 µM) and 0.4% in assay [1] (stimulation, at 2 µM). Moreover, the insulin secretion stimulation in assay [2] was -3.4% (inactive). In assay [3], the viability decrease was 14.7% (inactive). The tube area decrease in assay [4] was 12.6% (inactive). Besides, in assay [5], the GLP1 secretion stimulation was -0.4% (inactive). The inhibition of viability in assay [6] is 12.9% (inactive). The viability decrease (inhibition) is 87.8% (active) in assay [7] and 23.4% (inactive) in assay [8].

Regarding `O=C(NC(O)C(Cl)(Cl)Cl)NC(O)C(Cl)(Cl)Cl` (stereo unspecified), the nuclear beta-catenin stimulation in assay [1] (at 10 µM) was 0.9% (inactive); in assay [1] (stimulation, at 2 µM), -2.1%. Also, the insulin secretion stimulation in assay [2] is 9.2% (inactive). Moreover, the viability decrease in assay [3] is -2.2% (inactive). Further, the tube area decrease in assay [4] was 1.1% (inactive). Also, the GLP1 secretion stimulation in assay [5] was 0.1% (inactive). Further, in assay [6], the inhibition of viability was 7.9% (inactive). Further, the figures for the viability decrease (inhibition) in assay [7] and in assay [8] were -28.2% (inactive) and -0.1% (inactive), respectively.

In the case of `CC(C)NCC(O)c1ccc([N+](=O)[O-])cc1` (stereo unspecified), the nuclear beta-catenin stimulation was -2.4% (inactive) in assay [1] (at 10 µM) and -1% in assay [1] (stimulation, at 2 µM). Also, the insulin secretion stimulation in assay [2] was 5.1% (inactive). In addition, the viability decrease in assay [3] is -1% (inactive). Besides, the tube area decrease in assay [4] is 15% (inactive). The GLP1 secretion stimulation in assay [5] was -0.9% (inactive). Further, the inhibition of viability in assay [6] is 17.5% (inactive). In addition, the viability decrease (inhibition) was 33.9% (active) in assay [7] and 1.9% (inactive) in assay [8].

Regarding `Nc1ccc(Cl)cc1C(=O)c1ccccc1F`, the nuclear beta-catenin stimulation in assay [1] (at 10 µM) was 2.3% (inactive); in assay [1] (stimulation, at 2 µM), 4.2%. For the same compound, in assay [2], the insulin secretion stimulation is 5% (inactive). The viability decrease in assay [3] is 23.5% (inactive). Moreover, the tube area decrease in assay [4] is 25.4% (inactive). In addition, the GLP1 secretion stimulation in assay [5] was 21.1% (active). For the same compound, the inhibition of viability in assay [6] is 44.6% (inactive). The viability decrease (inhibition) in assay [7] was 61.9% (active); in assay [8] it was 12.8% (inactive).

Regarding `ClCCCN1CCN(c2cccc(Cl)c2)CC1`, the nuclear beta-catenin stimulation in assay [1] (at 10 µM) was -0.9% (inactive); in assay [1] (stimulation, at 2 µM), -2.6%. Besides, the insulin secretion stimulation in assay [2] is 1.1% (inactive). Besides, in assay [3], the viability decrease is 15% (inactive). The tube area decrease in assay [4] is -11.1% (inactive). The GLP1 secretion stimulation in assay [5] was 1.5% (inactive). In assay [6], the inhibition of viability was 42.8% (inactive). Besides, the results for the viability decrease (inhibition) in assay [7] and in assay [8] were 26.2% (inactive) and 50.1% (active), respectively.

As for `C=CCOC(Cn1ccnc1)c1ccc(Cl)cc1Cl` (stereo unspecified), the nuclear beta-catenin stimulation was 4.9% (inactive) in assay [1] (at 10 µM) and 2.5% in assay [1] (stimulation, at 2 µM). For the same compound, the insulin secretion stimulation in assay [2] was 6.1% (inactive). For the same compound, in assay [3], the viability decrease is -54.8% (inactive). Moreover, the tube area decrease in assay [4] is 6.3% (inactive). Also, the GLP1 secretion stimulation in assay [5] was 0.8% (inactive). The inhibition of viability in assay [6] was 58.1% (active). Also, the viability decrease (inhibition) in assay [7] was 96.7% (active); in assay [8], 30.1% (inactive).

`O=C(Nc1ccc(Br)cc1)c1cc(Br)cc(Br)c1O`: the nuclear beta-catenin stimulation in assay [1] (at 10 µM) was 28.9% (inactive); in assay [1] (stimulation, at 2 µM) it was 0.4%. Besides, the insulin secretion stimulation in assay [2] is -3% (inactive). The viability decrease in assay [3] was 98% (active). The tube area decrease in assay [4] was 108% (active). Also, in assay [5], the GLP1 secretion stimulation is -3.5% (inactive). For the same compound, the inhibition of viability in assay [6] is 98.2% (active). The figures for the viability decrease (inhibition) in assay [7] and in assay [8] were 94.4% (active) and 100% (active), respectively.

Regarding `C[C@@]12CCCCC[C@@H](Cc3ccc(O)cc31)[C@H]2N`, the nuclear beta-catenin stimulation in assay [1] (at 10 µM) is -0.5% (inactive); in assay [1] (stimulation, at 2 µM), 0.1%. The insulin secretion stimulation in assay [2] was 11.2% (inactive). Also, in assay [3], the viability decrease was -4.1% (inactive). In assay [4], the tube area decrease is 8.5% (inactive). Also, the GLP1 secretion stimulation in assay [5] was -2.3% (inactive). Besides, the inhibition of viability in assay [6] is 13.4% (inactive). The viability decrease (inhibition) in assay [7] was 6.4% (inactive); in assay [8] it was -12.5% (inactive).

On to `COP(=S)(OC)Oc1ccc(S(=O)(=O)N(C)C)cc1`, for which the nuclear beta-catenin stimulation is -1.9% (inactive) in assay [1] (at 10 µM) and -0.5% in assay [1] (stimulation, at 2 µM). In assay [2], the insulin secretion stimulation was 0.3% (inactive). In assay [3], the viability decrease was -11.8% (inactive). The tube area decrease in assay [4] was -6.5% (inactive). Moreover, the GLP1 secretion stimulation in assay [5] was -1.2% (inactive). Also, the inhibition of viability in assay [6] was 4.9% (inactive). Moreover, the figures for the viability decrease (inhibition) in assay [7] and in assay [8] were 6.4% (inactive) and 0% (inactive), respectively.

As to `CC(Cc1ccccc1)NCc1ccccc1Cl` (stereo unspecified), the nuclear beta-catenin stimulation in assay [1] (at 10 µM) was 0.1% (inactive); in assay [1] (stimulation, at 2 µM), 0%. In addition, in assay [2], the insulin secretion stimulation is 10.2% (inactive). Also, the viability decrease in assay [3] is 26.5% (inactive). Further, in assay [4], the tube area decrease is -19.5% (inactive). In addition, the GLP1 secretion stimulation in assay [5] was 2.3% (inactive). Further, the inhibition of viability in assay [6] was 21.9% (inactive). Also, the values for the viability decrease (inhibition) in assay [7] and in assay [8] were 51.1% (active) and 22.6% (inactive), respectively.
